According to PubChem BioAssay (Tox21):
Results filed as inconclusive are left out. Calls of active or inactive are those of the source. Unless noted, the call rests on the fitted dose curve; in most records, active means well fitted curve in the direction sought with a large enough effect in the repeat runs; inconclusive means weak or mixed curves; inactive means no such curve, though single readings can be large; an effect the other way counts as inactive or inconclusive.

Legend:
[1] = qHTS assay to identify small molecule antagonists of the retinoic acid receptor (RAR) signaling pathway (AID 1159552; further: nearly all actives have a fitted effect of over 50% in size; further: potency means the concentration at half of the fitted maximal effect)
Summary of the method: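 Luminescence from a RARE luciferase reporter in C3RL4 cells served as read-out. Cells received compounds together with 1 uM final retinol and incubated 6 hr at 37 C before detection reagent was added for 30 min at room temperature.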

[2] = qHTS assay to identify small molecule antagonists of the estrogen related receptor (ERR) signaling pathway from Tox21 library - cell viability counter screen (AID 1224834); further: nearly all actives have a fitted effect of over 30% in size; further: potency means the concentration at half of the fitted maximal effect
Summary of the method: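 In this quantitative HTS format, ERR cells receive compounds in DMSO and are incubated for 17.5 h at 37 C. Live-cell protease activity is then detected with CellTiter-Fluor.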

[3] = biological target: Luciferin 4-monooxygenase (Photinus pyralis) (UniProt P08659); test: qHTS assay to identify small molecule inhibitors of firefly luciferase (AID 1224835); further: nearly all actives have a fitted effect of over 25% in size; further: potency means the concentration at half of the fitted maximal effect; on activity change, negative = inhibition: series mostly up to about 120 µM
Sequence of Luciferin 4-monooxygenase (Photinus pyralis) (P08659 whole entry, looked up): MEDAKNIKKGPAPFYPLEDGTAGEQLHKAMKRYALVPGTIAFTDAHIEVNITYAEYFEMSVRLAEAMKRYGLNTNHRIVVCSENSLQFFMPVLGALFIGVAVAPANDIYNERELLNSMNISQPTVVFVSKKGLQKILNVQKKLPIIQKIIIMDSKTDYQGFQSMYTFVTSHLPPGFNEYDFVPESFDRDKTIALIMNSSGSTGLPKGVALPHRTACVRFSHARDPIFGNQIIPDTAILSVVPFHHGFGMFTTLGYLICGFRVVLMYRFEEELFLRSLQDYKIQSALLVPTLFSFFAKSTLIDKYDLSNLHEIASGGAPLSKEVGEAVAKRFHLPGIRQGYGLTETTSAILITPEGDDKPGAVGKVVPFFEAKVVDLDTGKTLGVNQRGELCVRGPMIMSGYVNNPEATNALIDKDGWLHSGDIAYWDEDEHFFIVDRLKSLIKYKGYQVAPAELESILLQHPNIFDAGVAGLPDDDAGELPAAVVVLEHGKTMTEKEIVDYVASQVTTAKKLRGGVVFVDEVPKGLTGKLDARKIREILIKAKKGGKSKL
Summary of the method: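 Inhibition of purified Photinus luciferase is measured by luminescence. Substrate levels (D-luciferin, ATP) sit at their KM values. Each compound is tested in a concentration series.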

[4] = qHTS assay to identify small molecule agonists of the constitutive androstane receptor (CAR) signaling pathway - cell viability counter screen (AID 1224836); further: nearly all actives have a fitted effect of over 45% in size; further: potency means the concentration at half of the fitted maximal effect; on viability change, negative = cytotoxic: series mostly up to about 92 µM
Summary of the method: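 Viability read-out: CellTiter-Fluor fluorescence after 23 h compound exposure at 37 C/5% CO2 in double-stable HepG2-CYP2B6-hCAR cells, with PK11195 present at 0.75 uM final; compounds tested in 15-point titration.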

[5] = qHTS assay to identify small molecule antagonists of the constitutive androstane receptor (CAR) signaling pathway - cell viability counter screen (AID 1224837); further: nearly all actives have a fitted effect of over 45% in size; further: potency means the concentration at half of the fitted maximal effect; on activity change, negative = cytotoxicity: series mostly up to about 92 µM
Summary of the method: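 In quantitative HTS format, compounds at 15 concentrations were applied to HepG2 cells double-transfected with hCAR and CYP2B6-2.2kb under 50 nM CITCO stimulation; live-cell protease activity was read after 23 hr via CellTiter-Fluor.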

[6] = biological target: Nuclear receptor subfamily 1 group I member 3 (Homo sapiens) (UniProt Q14994); test: qHTS assay to identify small molecule antagonists of the constitutive androstane receptor (CAR) signaling pathway (AID 1224838); further: nearly all actives have a fitted effect of over 40% in size; further: potency means the concentration at half of the fitted maximal effect
Sequence of Nuclear receptor subfamily 1 group I member 3 (Homo sapiens) (Q14994 whole entry, looked up): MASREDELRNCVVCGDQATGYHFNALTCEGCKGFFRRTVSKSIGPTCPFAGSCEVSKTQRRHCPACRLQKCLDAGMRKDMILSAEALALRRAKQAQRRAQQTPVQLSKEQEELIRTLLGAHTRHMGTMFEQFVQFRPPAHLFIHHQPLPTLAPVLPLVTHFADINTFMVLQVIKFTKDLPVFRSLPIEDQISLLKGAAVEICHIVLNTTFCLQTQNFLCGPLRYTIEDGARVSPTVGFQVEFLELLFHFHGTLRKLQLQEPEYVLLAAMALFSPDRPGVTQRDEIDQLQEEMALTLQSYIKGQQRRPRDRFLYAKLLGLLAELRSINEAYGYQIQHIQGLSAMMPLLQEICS
Summary of the method: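 CITCO-stimulated (50 nM final) HepG2 cells stably transfected with hCAR and CYP2B6-2.2kb luciferase were exposed to compounds at 15 concentrations for 24 h at 37 C/5% CO2. A luciferase reagent was added and luminescence recorded after 30 min.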

[7] = biological target: Nuclear receptor subfamily 1 group I member 3 (Homo sapiens) (UniProt Q14994); test: qHTS assay to identify small molecule agonists of the constitutive androstane receptor (CAR) signaling pathway (AID 1224839);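 further: HepG2 cells stably carrying human CAR and a CYP2B6 luciferase reporter; series mostly up to about 92 µM; nearly all actives have a fitted effect of over 15% in size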
Summary of the method: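 Luminescence read-out (ONE-Glo, 30 min, room temperature) from double-stable HepG2-CYP2B6-hCAR cells exposed 24 h to 15-point compound series in presence of 0.75 uM PK11195 final.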

[8] = qHTS assay to identify small molecule antagonists of the estrogen related receptor signaling pathway with the pleiotropic PPARgamma coactivator (PGC) from Tox21 10K library - cell viability counter screen (AID 1224840; active means well fitted cell-killing curve with a large enough effect in the repeat runs, not every such curve was filed as active; further: nearly all actives have a fitted effect of over 40% in size; further: potency means the concentration at half of the fitted maximal effect)
Summary of the method: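 Viability counter screen, PGC/ERR cells: 17.5 h compound exposure at 37 C, CellTiter-Fluor fluorescence endpoint.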

[9] = biological target: Thyrotropin receptor (Homo sapiens) (UniProt P16473); test: qHTS assay to identify small molecule agonists of the thyroid stimulating hormone receptor (TSHR) signaling pathway (AID 1224843; calls by dose curve; further: nearly all actives have a fitted effect of over 45% in size)
Sequence of Thyrotropin receptor (Homo sapiens) (P16473 whole entry, looked up): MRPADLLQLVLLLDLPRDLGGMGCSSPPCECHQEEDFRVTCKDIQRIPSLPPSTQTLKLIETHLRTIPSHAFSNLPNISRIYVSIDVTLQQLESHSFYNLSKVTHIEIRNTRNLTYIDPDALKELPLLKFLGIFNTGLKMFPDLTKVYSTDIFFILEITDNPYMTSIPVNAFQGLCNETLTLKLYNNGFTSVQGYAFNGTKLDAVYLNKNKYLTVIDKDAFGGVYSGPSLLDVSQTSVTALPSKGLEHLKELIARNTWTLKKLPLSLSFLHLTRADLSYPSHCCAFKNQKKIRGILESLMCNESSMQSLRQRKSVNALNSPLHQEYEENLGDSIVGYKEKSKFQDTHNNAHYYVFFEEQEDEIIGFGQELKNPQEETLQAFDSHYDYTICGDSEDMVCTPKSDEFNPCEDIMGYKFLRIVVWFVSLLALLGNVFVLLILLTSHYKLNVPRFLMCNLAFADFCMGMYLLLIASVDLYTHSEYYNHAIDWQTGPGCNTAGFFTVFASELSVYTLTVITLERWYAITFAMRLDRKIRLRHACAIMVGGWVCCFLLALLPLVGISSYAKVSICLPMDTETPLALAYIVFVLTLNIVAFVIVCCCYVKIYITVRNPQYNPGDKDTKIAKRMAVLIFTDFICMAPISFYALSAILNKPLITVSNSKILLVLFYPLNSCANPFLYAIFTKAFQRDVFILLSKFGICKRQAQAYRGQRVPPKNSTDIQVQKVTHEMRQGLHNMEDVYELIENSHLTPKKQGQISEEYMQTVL
Summary of the method: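 Agonist activity read as cAMP rise via d2/cryptate HTRF competition, 1 h room-temperature detection, in HEK293 cells expressing TSHR. Fifteen-point titrations, each run in triplicate, with a 30 min room-temperature incubation beforehand.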

[10] = qHTS assay to identify small molecule agonists of the hypoxia (HIF-1) signaling pathway - cell viability counter screen (AID 1224844; calls by dose curve; further: nearly all actives have a fitted effect of over 50% in size; further: potency means the concentration at half of the fitted maximal effect)
Summary of the method: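 Same wells as the HIF-1 reporter screen; ME-180 cells carrying HRE-bla, 17 hr treatment at 37C; CellTiter-Glo luminescence read after 30 min at room temperature.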

[11] = qHTS assay to identify small molecule agonists of H2AX (AID 1224845; active means well fitted activation curve with a large enough effect in the signal ratio in the repeat runs, not every such curve was filed as active; the % refers to the signal ratio)
Summary of the method: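 Phospho-H2AX Ser139 measured by HTRF (ex 320 nm; em 665 and 620 nm) after 24 hr antibody incubation. Compounds, 15 concentrations, 0.76% DMSO, were applied to CHO-K1 cells for 3hr at 37C before lysis.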

[12] = qHTS assay to identify small molecule antagonists of the estrogen related receptor signaling pathway with the pleiotropic PPARgamma coactivator (PGC) from Tox21 10K library (AID 1224841; call rule not given here; further: series mostly up to about 92 µM; actives are mostly falling curves and most rising ones were filed inactive; nearly all actives have a fitted effect of over 50% in size)
Summary of the method: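 In the PGC/ERR line, DMSO solutions of test chemicals are pin-delivered to 2,000 cells/well six hours after dispensing. Following eighteen hours' incubation, One-Glo reagent is added and luminescence recorded.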

[13] = qHTS assay to identify small molecule agonists of the estrogen related receptor signaling pathway with the pleiotropic PPARgamma coactivator (PGC) from Tox21 10K library (AID 1224842); further: nearly all actives have a fitted effect of over 15% in size
Summary of the method: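 Luminescence from One-Glo (30 min, room temperature) measured after PGC/ERR cells had 18 h at 37 C with pinned compound (23 nL in DMSO). Cells had been seeded at 2,000 per well and pre-incubated 6 h.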
On the % scale 0 is the no-effect control and ±100 the full control effect.

CCOC(=O)COc1ccc(C)cc1
inactive: Potency [1] | Potency [2] | Potency [4] | Potency [5] | Potency [6] | Potency [7] | Potency [8] | Potency [9] | Potency [10] | Potency [11]
active: Potency [3] 63.3 µM

CCCCCCCOC(=O)c1ccccc1C(=O)OCCCCCCC
inactive: Potency [1] | Potency [2] | Potency [3] | Potency [4] | Potency [5] | Potency [6] | Potency [8] | Potency [12] | Potency [13] | Potency [9] | Potency [10] | Potency [11]

COc1ccc(C#N)cc1
inactive: Potency [1] | Potency [2] | Potency [3] | Potency [4] | Potency [5] | Potency [6] | Potency [7] | Potency [8] | Potency [10]

CC[N+](CC)(CC)Cc1ccccc1
inactive: Potency [1] | Potency [2] | Potency [3] | Potency [4] | Potency [5] | Potency [6] | Potency [8] | Potency [13] | Potency [10] | Potency [11]

CCNc1nc(NC(C)CC)nc(OC)n1 (stereo not drawn)
inactive: Potency [1] | Potency [2] | Potency [3] | Potency [4] | Potency [5] | Potency [6] | Potency [8] | Potency [13] | Potency [9] | Potency [10] | Potency [11]

C=CC(C)C#N (stereo not drawn)
inactive: Potency [1] | Potency [2] | Potency [3] | Potency [4] | Potency [5] | Potency [6] | Potency [7] | Potency [8] | Potency [10] | Potency [11]

O=C1OC(=O)c2ccc3c4c(ccc1c24)C(=O)OC3=O
inactive: Potency [1] | Potency [2] | Potency [3] | Potency [4] | Potency [5] | Potency [6] | Potency [7] | Potency [8] | Potency [9] | Potency [11]

C[Si](C)O[Si](C)C
inactive: Potency [1] | Potency [2] | Potency [3] | Potency [4] | Potency [5] | Potency [6] | Potency [7] | Potency [8] | Potency [9] | Potency [10] | Potency [11]

CCCC(C)CCC(C)=O (stereo not drawn)
inactive: Potency [1] | Potency [2] | Potency [3] | Potency [4] | Potency [5] | Potency [6] | Potency [7] | Potency [8] | Potency [9] | Potency [11]

N#CSCSc1nc2ccccc2s1
active: Potency [1] 17.2 µM | Potency [2] 61.1 µM | Potency [3] 35.6 µM | Potency [4] 61.1 µM | Potency [5] 27.3 µM | Potency [6] 30.6 µM | Potency [8] 61.1 µM | Potency [10] 6.92 µM
inactive: Potency [7]

CCc1ccc(C)nc1
inactive: Potency [1] | Potency [2] | Potency [3] | Potency [4] | Potency [5] | Potency [6] | Potency [7] | Potency [8] | Potency [9] | Potency [10] | Potency [11]

CCOC(=O)CC(C)O (stereo not drawn)
inactive: Potency [1] | Potency [2] | Potency [3] | Potency [4] | Potency [5] | Potency [6] | Potency [8] | Potency [13] | Potency [9] | Potency [10] | Potency [11]

CCCCCCS
inactive: Potency [1] | Potency [2] | Potency [3] | Potency [4] | Potency [5] | Potency [6] | Potency [7] | Potency [8] | Potency [9] | Potency [10] | Potency [11]

CCOCN(C(=O)CS(=O)(=O)O)c1c(C)cccc1CC
inactive: Potency [1] | Potency [2] | Potency [3] | Potency [4] | Potency [5] | Potency [6] | Potency [8] | Potency [9] | Potency [10] | Potency [11]

CCCCCCCCCCc1ccccc1
inactive: Potency [1] | Potency [2] | Potency [3] | Potency [4] | Potency [5] | Potency [8] | Potency [12] | Potency [13] | Potency [10] | Potency [11]

O=S(=O)(O)c1cc(S(=O)(=O)O)c2ccc3c(S(=O)(=O)O)cc(S(=O)(=O)O)c4ccc1c2c43
inactive: activity, negative = inhibition [1] 14.4% [at 19 µM] | viability change, negative = cytotoxic [2] 4.03% [at 19 µM] | activity change, negative = inhibition [3] -0.173% [at 23.6 µM] | viability change, negative = cytotoxic [4] 3.39% [at 19 µM] | activity change, negative = cytotoxicity [5] 0.0028% [at 19 µM] | viability change, negative = cytotoxic [8] 1.08% [at 19 µM] | activity, negative = inhibition [12] 13.5% [at 19 µM] | activation [13] 0.18% [at 19 µM] | activation [9] -6.64% [at 19 µM] | activity change, negative = cytotoxicity [10] 1.23% [at 15.8 µM]

COC(=O)CC(C)CCC=C(C)C (stereo not drawn)
inactive: Potency [1] | Potency [2] | Potency [3] | Potency [4] | Potency [5] | Potency [8] | Potency [13] | Potency [10]

Cc1cccc(C)n1
inactive: Potency [1] | Potency [2] | Potency [3] | Potency [4] | Potency [5] | Potency [6] | Potency [8] | Potency [9] | Potency [10]

CC1(C)C(=O)N(CO)C(=O)N1CO
inactive: Potency [1] | Potency [2] | Potency [3] | Potency [4] | Potency [5] | Potency [8] | Potency [9] | Potency [10] | Potency [11]

Cc1cc(=O)[nH]c(=O)[nH]1
inactive: Potency [1] | Potency [2] | Potency [3] | Potency [4] | Potency [5] | Potency [8] | Potency [9] | Potency [10] | Potency [11]

C=C/C=C/C=C/CCCCC
inactive: activity, negative = inhibition [1] 7.32% [at 19 µM] | viability change, negative = cytotoxic [2] -1.2% [at 19 µM] | activity change, negative = inhibition [3] 0.374% [at 23.6 µM] | viability change, negative = cytotoxic [4] -0.14% [at 19 µM] | activity change, negative = cytotoxicity [5] -1.33% [at 19 µM] | viability change, negative = cytotoxic [8] -9.87% [at 19 µM] | activation [13] 0.0738% [at 19 µM] | activation [9] -9.38% [at 19 µM] | activation (H2AX phosphorylation) [11] 0.418% [at 31.6 µM]

Clc1nc2ccccc2s1
inactive: Potency [1] | Potency [2] | Potency [3] | Potency [4] | Potency [5] | Potency [8] | Potency [9] | Potency [10]
